According to PubChem BioAssay (NCATS):
Results filed as inconclusive are left out. Active and inactive are the calls of the source. Unless noted, calls follow the shape of the dose curve; as a rule, active = well fitted curve in the direction sought with a large enough effect; inconclusive = small, poorly fitted or top-dose-only effect, or another doubt; inactive = no such curve, though single readings can be large; an effect the other way counts as inactive or inconclusive.

What was measured:
[1] = biological target: Lysosomal acid glucosylceramidase (Homo sapiens) (UniProt P04062); test: Glucocerebrosidase-p2 (AID 348; in the data active = potency below about 10 µM; also: potency is read from the fitted curve at half-maximal effect); conditions: purified GBA, blue fluorogenic substrate, 40 min
Lysosomal acid glucosylceramidase (Homo sapiens), sequence (P04062 whole entry, looked up): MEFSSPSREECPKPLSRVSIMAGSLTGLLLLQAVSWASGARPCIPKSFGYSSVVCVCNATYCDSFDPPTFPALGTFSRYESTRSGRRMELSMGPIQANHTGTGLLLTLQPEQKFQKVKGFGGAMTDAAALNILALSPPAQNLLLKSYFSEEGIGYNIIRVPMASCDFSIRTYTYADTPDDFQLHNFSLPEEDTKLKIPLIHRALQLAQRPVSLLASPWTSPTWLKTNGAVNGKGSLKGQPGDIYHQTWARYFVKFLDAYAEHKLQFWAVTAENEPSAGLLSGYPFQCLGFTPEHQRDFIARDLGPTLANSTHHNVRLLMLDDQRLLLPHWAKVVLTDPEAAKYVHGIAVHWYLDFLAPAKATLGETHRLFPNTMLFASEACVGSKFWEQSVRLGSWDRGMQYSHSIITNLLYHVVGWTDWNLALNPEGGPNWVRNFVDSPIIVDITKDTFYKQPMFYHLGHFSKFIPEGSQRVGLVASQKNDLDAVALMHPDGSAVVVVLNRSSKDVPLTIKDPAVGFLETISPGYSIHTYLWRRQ
Outline: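 Compounds titrated from 0.6 nM upwards against 0.2 nM enzyme in pH 5.9 citric acid/KH2PO4, taurocholate, tween-20; blue fluorogenic substrate 80 uM, 40 min room temperature, stopped and read Ex 365/Em 440 for AC50.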

[2] = biological target: Cytochrome P450 1A2 (Homo sapiens) (UniProt P05177); test: p450-cyp1a2 (AID 410; calls by dose curve; also: potency is read from the fitted curve at half-maximal effect); conditions: recombinant CYP1A2, luciferin-ME demethylation, luminescence; series mostly up to 57 µM
Cytochrome P450 1A2 (Homo sapiens), sequence (P05177 whole entry, looked up): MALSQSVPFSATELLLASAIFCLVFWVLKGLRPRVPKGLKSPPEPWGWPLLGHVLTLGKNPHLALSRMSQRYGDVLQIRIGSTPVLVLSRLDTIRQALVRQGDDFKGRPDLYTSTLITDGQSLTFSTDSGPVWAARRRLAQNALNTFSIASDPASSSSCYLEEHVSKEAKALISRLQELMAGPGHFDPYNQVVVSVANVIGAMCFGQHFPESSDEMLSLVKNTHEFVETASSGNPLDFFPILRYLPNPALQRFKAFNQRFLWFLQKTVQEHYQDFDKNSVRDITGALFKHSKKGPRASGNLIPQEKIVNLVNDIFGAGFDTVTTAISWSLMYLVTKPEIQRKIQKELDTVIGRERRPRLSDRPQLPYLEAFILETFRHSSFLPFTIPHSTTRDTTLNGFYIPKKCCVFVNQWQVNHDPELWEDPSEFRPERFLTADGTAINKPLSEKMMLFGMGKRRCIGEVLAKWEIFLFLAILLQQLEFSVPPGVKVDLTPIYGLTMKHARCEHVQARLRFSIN
Outline: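 20nM CYP1A2 with 100uM Luciferin-ME (at Km) in 100mM KPO4; compound preincubated 10 min, NADPH regeneration added, 60 min at room temperature. Luciferin quantified by luminescence after detection reagent; normalized to 57 uM furafylline.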

[3] = NFAT Signaling Pathway (AID 444; active = well fitted curve in either direction with a large enough effect, not every such curve was filed as active;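 also: carbachol stimulus at about its EC50 of 1 µM final; % is scaled to controls: 0 for no effect and ±100 for the full control effect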); conditions: Jurkat NFAT-bla M1, carbachol, beta-lactamase ratio, 5 h; at 7.69 µM (top of the series) unless noted
Outline: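 Jurkat cells carrying an NFAT-driven β-lactamase reporter and co-transfected muscarinic M1 receptor were treated with compound plus carbachol (1 uM final, an EC50 level) for 5 h at 37 °C. CCF4 loading followed for 1 h at RT; 460/530 nm ratio gave %activity.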

[4] = Stat Signaling Pathway (AID 446; active = well fitted curve in either direction with a large enough effect, not every such curve was filed as active;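 also: ME-180 cervical cancer cells given 40 pM IL-6 alongside compound; SIE-controlled beta-lactamase reporter measured as 460/530 nm FRET emission ratio; % is scaled to controls: 0 for no effect and ±100 for the full control effect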); conditions: ME-180 SIE beta-lactamase reporter, IL-6 stimulated, 5 h; at 7.69 µM (top of the series) unless noted
Outline: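 Screening format detects activators and inhibitors alike: ME-180 SIE-bla cells stimulated at 40 pM IL-6 for 5 hrs with compound, then dual-emission beta-lactamase read at 405 nm excitation.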

[5] = biological target: Glucocorticoid receptor (Homo sapiens) (UniProt P04150); test: GR-EFC Redistribution (AID 451; calls by dose curve; also: potency is read from the fitted curve at half-maximal effect); conditions: CHO-K1 GR-EFC translocation, beta-gal luminescence, 2 h
Glucocorticoid receptor (Homo sapiens), sequence (P04150 whole entry, looked up, the tested form may be a part): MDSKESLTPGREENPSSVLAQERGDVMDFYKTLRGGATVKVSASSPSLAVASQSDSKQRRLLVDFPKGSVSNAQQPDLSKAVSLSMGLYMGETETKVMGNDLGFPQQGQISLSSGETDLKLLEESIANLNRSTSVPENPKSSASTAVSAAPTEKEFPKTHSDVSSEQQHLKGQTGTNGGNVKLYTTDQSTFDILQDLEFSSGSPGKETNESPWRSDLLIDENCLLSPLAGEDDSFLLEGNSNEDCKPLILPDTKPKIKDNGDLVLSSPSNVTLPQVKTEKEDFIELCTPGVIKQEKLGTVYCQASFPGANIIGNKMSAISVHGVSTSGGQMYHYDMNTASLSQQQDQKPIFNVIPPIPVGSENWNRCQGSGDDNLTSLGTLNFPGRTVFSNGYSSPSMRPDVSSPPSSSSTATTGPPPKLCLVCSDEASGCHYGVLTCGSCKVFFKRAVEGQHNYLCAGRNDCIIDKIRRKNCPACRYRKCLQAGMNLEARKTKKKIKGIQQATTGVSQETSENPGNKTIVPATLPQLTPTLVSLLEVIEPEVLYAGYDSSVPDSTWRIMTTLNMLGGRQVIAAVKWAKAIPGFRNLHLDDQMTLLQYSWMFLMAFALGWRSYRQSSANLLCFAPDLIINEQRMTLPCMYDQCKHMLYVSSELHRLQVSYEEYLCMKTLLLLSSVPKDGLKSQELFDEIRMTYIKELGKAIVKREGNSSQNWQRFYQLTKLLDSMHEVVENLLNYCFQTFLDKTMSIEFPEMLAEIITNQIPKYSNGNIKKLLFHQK
Outline: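 CHO-K1 cells stably expressing nuclear-localized β-gal enzyme acceptor and GR fused C-terminally to the enzyme donor fragment; ligand-driven nuclear translocation restores β-gal by complementation. Compounds titrated up to 46 uM final, 2 h at 37 °C; luminescence read.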

[6] = biological target: Mitogen-activated protein kinase 10 (Mus musculus) (UniProt Q61831); test: JNK3 AlphaScreen Assay (AID 530; active = well fitted curve in either direction with a large enough effect, not every such curve was filed as active;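 also: kinase came from lysate of stimulated human HepG2 cells; signal reports phosphorylation of biotinylated GST-cJun 1-79 at Ser73 with 10 µM ATP; % is scaled to controls: 0 for no effect and ±100 for the full control effect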); conditions: JNK3 lysate, c-Jun phosphorylation; series mostly up to 57.1 µM
Outline: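 Inhibitors reduce antibody binding to phosphorylated biotin-cJun, lowering AlphaScreen luminescence. Lysates from HepG2 cells pre-activated by IL-1beta plus TNF-alpha supplied JNK3; compounds were titrated.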

[7] = biological target: 3',5'-cyclic-AMP phosphodiesterase 4B (Homo sapiens) (UniProt Q07343); test: qHTS Assay for Inhibitors of PDE-IV (AID 607; active = well fitted activation curve with a large enough effect in the main read-out, with a control signal flat, not every such curve was filed as active; also: % of control where 0% means no effect); conditions: HEK293 ACTOne CNG channel cells, membrane potential fluorescence; series mostly up to 22.9 µM
3',5'-cyclic-AMP phosphodiesterase 4B (Homo sapiens), sequence (Q07343 whole entry, looked up): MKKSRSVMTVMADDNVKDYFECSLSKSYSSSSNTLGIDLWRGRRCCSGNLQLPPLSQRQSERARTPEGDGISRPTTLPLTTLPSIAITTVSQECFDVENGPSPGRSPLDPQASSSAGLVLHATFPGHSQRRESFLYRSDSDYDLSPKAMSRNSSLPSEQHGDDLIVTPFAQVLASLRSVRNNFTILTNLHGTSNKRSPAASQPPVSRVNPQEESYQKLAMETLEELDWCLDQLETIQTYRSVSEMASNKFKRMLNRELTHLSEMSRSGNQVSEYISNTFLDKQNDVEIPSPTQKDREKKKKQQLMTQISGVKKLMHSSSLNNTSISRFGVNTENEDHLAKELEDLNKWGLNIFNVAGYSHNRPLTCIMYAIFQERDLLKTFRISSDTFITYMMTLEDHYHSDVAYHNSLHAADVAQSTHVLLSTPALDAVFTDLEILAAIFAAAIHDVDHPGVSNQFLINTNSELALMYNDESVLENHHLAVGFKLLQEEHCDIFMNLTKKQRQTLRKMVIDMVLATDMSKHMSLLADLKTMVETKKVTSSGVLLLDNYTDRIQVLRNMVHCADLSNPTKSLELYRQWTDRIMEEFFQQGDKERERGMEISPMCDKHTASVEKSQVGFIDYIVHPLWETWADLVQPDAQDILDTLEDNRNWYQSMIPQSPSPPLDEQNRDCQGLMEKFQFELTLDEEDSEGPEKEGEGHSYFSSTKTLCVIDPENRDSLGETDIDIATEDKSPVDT
Outline: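 The readout is membrane depolarisation from a cAMP-sensing CNG channel, detected with a potential dye at ex 535/em 590. Cells were HEK293-derived (endogenous PDE-IV) at 1000 cells/well, titrated up to 22.9 uM final.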

[8] = qHTS Assay for Lipid Storage Modulators (AID 1519; calls by dose curve); conditions: Drosophila S3 cells, BODIPY lipid droplet/cell ratio, laser cytometry, cells loaded with oleic acid; for activity change, negative = inhibition: at 57.5 µM (top of the series)
Outline: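 Cells seeded at 5,000 per well were treated with compounds over a concentration series and loaded with oleic acid (400 uM, as added). Lipid droplet fluorescence (488 nm excitation, 500-530 nm channel) was read by laser-scanning cytometry and normalized to 20 uM Triacsin C.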

[9] = biological target: Dual specificity protein kinase CLK4 (Homo sapiens) (UniProt Q9HAZ1); test: qHTS Assay for Inhibitors of CDC-like Kinase 4 (Kinase-Glo Assay) (AID 1770); conditions: recombinant Clk4, Kinase-Glo ATP depletion luminescence; series mostly up to 66.7 µM; also: nearly all actives have a fitted effect of over 65% in size; also: potency is read from the fitted curve at half-maximal effect
Dual specificity protein kinase CLK4 (Homo sapiens), sequence (Q9HAZ1 whole entry, looked up): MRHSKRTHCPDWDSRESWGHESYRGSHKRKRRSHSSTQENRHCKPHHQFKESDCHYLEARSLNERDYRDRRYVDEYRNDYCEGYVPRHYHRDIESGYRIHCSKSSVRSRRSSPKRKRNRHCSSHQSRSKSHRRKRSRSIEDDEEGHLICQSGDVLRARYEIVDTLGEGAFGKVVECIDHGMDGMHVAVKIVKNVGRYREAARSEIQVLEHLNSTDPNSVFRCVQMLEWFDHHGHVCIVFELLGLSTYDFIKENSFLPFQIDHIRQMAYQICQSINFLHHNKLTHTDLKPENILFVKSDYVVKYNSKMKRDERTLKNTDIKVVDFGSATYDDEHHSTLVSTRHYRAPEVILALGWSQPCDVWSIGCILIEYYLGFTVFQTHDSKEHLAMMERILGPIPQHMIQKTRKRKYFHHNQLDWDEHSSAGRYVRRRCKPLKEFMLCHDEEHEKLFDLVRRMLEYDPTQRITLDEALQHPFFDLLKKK
Outline: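 Clk4 25 nM, RS peptide 100 uM, ATP 1 uM, pH 7.5 Tris, 10 mM MgCl2, 2.5 mM DTT; 4.5 h RT; ATP depletion read by Kinase-Glo luminescence.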

[10] = biological target: Dual specificity protein kinase CLK4 (Homo sapiens) (UniProt Q9HAZ1); test: qHTS Assay for Inhibitors of CDC-like Kinase 4 (ADP-FP Assay) (AID 1795); conditions: Transcreener ADP fluorescence polarization; series mostly up to 50 µM; also: nearly all actives have a fitted effect of over 60% in size; also: potency is read from the fitted curve at half-maximal effect
Outline: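 Kinase activity was followed as ADP output, converted from fluorescence polarization with a calibration curve. Reactions ran one hour at low ATP (1 uM) with RS peptide substrate.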

[11] = AP1 Signaling Pathway (AID 357; active = well fitted curve in either direction with a large enough effect, not every such curve was filed as active;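 also: ME-180 reporter cells stimulated with EGF at its EC50 level; % is scaled to controls: 0 for no effect and ±100 for the full control effect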); conditions: ME-180 AP-1-bla reporter, EGF-induced, beta-lactamase ratio, 5 h; at 7.69 µM (top of the series) unless noted
Outline: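 Beta-lactamase reporter under AP-1 response element, ME-180 background. Stimulus: EC50 EGF. Compound exposure 5 h, 37 °C. Detection: CCF4, 2.5 h RT, 460/530 nm. Values: AC50 from titration.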

[12] = biological target: Glucocorticoid receptor (Homo sapiens) (UniProt P04150); test: GR-GFP Redistribution (AID 450;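 active = compounds whose dose series gives a full or clear partial fitted curve of increased nuclear translocation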; also: potency is read from the fitted curve at half-maximal effect); conditions: U2OS GR-GFP nuclear translocation, laser cytometry, 2 h
[13] = biological target: Cytochrome P450 3A4 (Homo sapiens) (UniProt P08684); test: qHTS Assay for Activators of Cytochrome P450 3A4 (AID 885); conditions: recombinant CYP3A4, Luciferin-PPXE luminescence, 60 min; series mostly up to 57.1 µM; also: nearly all actives have a fitted effect of over 65% in size
Cytochrome P450 3A4 (Homo sapiens), sequence (P08684 whole entry, looked up): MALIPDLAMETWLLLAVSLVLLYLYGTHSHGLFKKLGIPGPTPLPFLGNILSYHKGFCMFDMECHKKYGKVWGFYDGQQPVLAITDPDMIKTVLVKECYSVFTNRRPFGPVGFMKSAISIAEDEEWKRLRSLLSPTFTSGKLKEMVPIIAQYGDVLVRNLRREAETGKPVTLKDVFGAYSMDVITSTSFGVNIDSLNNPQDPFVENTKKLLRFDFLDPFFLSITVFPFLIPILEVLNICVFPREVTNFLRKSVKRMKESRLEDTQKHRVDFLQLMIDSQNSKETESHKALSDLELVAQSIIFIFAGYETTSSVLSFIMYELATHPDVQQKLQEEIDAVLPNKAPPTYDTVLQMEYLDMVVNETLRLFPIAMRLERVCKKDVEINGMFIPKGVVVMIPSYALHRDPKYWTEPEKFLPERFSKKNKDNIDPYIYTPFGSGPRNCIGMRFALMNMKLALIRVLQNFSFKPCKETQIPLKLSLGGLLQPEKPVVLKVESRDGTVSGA
Outline: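 Steps: enzyme/substrate mix dispensed; compound added, 10 min RT; NADPH regeneration solution added, 60 min RT; luciferin detection buffer stops reaction; 20 min later luminescence measured.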

[14] = qHTS Assay for Identification of Small Molecule Agonists for Hypoxia Response Element Signaling Pathway (AID 914; active = well fitted activation curve with a large enough effect in the signal ratio, with a control signal flat, not every such curve was filed as active; the % refers to the signal ratio; also: potency is read from the fitted curve at half-maximal effect); conditions: ME-180 (cervical carcinoma) HRE-bla reporter, beta-lactamase ratio, CoCl2, 17 h; activation: stronger effect = higher value
Outline: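 Reporter activity (beta-lactamase, CCF4 460nm/530nm ratio) in HRE-bla ME-180 cells is recorded after 17 h compound exposure with EC50 CoCl2 at 37 degrees Celsius. AC50 values come from titration data.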

[15] = biological target: Dual specificity protein kinase CLK4 (Homo sapiens) (UniProt Q9HAZ1); test: qHTS Assay for Inhibitors of CDC-like Kinase 4 (ADP-Glo Assay) (AID 1771); conditions: recombinant CLK4, ADP-Glo luminescence; series mostly up to 80 µM; also: nearly all actives have a fitted effect of over 70% in size; also: potency is read from the fitted curve at half-maximal effect
Outline: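 25 nM Clk4 with 100 uM RS repeat peptide and 1 uM ATP (final) in buffer with 2 mM MgCl2, 0.5 mM EGTA, 2.5 mM DTT, 0.01% Triton X-100; 1 h at room temperature; ADP-Glo luminescence for ADP formed.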

[16] = biological target: Ubiquitin carboxyl-terminal hydrolase 1 (Homo sapiens) (UniProt O94782); test: Inhibitors of USP1/UAF1: Pilot qHTS (AID 504865); conditions: purified USP1/UAF1, Ub-rhodamine cleavage fluorescence; series mostly up to 54.9 µM;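 also: rhodamine fluorescence freed from ubiquitin-rhodamine substrate followed over time; top concentration of the series differs between compounds; % is scaled to controls: 0 for no effect and ±100 for the full control effect; nearly all actives have a fitted effect of over 35% in size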
Ubiquitin carboxyl-terminal hydrolase 1 (Homo sapiens), sequence (O94782 whole entry, looked up): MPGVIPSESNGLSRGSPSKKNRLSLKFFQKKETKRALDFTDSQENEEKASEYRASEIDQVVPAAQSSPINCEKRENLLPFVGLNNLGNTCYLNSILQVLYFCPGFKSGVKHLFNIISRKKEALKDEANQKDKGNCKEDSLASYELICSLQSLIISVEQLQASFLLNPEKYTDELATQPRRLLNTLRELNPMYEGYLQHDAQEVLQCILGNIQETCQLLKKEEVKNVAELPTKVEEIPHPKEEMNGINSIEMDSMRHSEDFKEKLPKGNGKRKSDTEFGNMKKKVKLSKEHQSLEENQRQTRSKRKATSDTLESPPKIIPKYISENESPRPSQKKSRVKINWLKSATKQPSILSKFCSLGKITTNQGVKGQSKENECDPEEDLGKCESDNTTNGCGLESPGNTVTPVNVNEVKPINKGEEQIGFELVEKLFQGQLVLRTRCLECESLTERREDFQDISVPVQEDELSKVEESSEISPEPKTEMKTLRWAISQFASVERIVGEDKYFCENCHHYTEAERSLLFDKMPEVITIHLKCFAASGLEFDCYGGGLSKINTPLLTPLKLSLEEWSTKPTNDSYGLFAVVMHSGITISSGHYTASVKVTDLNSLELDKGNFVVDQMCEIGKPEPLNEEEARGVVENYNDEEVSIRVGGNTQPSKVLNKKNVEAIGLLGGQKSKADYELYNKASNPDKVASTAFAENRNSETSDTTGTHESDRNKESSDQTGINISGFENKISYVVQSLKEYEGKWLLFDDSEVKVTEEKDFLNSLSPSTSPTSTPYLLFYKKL
Outline: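 Enzyme-free wells gave the negative control, while test wells held 1nM USP1/UAF1 preincubated with compound for 15 min at room temperature. Ub-Rho at 150nM final started the reaction, and fluorescence at 480/540 nm was recorded kinetically.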

[17] = biological target: Cytochrome P450 3A4 (Homo sapiens) (UniProt P08684); test: qHTS Assay for Inhibitors and Substrates of Cytochrome P450 3A4 (AID 884); conditions: recombinant CYP3A4, Luciferin-PPXE luminescence; series mostly up to 57.1 µM; also: potency is read from the fitted curve at half-maximal effect; nearly all actives have a fitted effect of over 50% in size
Outline: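 20 nM human CYP3A4 with 25 uM Luciferin-PPXE (at KM) in 200 mM KPO4, preincubated 10 min with compound; NADPH regeneration started a 60 min RT reaction. Luciferin detected by luminescence, normalized to 57 uM ketoconazole as full inhibition.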

[18] = biological target: Cytochrome P450 2C19 (Homo sapiens) (UniProt P33261); test: qHTS Assay for Inhibitors and Substrates of Cytochrome P450 2C19 (AID 899); conditions: recombinant CYP2C19, luciferin-H EGE luminescence; series mostly up to 57.1 µM; also: potency is read from the fitted curve at half-maximal effect; nearly all actives have a fitted effect of over 60% in size
Cytochrome P450 2C19 (Homo sapiens), sequence (P33261 whole entry, looked up): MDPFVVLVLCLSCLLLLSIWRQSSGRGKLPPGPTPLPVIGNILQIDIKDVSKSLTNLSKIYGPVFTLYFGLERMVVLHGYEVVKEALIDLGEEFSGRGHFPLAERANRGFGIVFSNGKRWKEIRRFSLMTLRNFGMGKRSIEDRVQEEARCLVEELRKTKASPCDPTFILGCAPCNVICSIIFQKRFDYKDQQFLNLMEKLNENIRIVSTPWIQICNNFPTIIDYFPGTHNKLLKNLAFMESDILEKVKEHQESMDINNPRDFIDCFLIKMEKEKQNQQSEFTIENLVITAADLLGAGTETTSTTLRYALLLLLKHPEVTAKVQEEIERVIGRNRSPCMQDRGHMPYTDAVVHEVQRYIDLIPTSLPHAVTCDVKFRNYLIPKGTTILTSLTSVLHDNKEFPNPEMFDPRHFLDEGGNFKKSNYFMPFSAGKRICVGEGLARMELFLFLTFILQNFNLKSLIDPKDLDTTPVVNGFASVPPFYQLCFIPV
Outline: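 NADPH-dependent conversion of Luciferin-H EGE (10uM, at KM) by 5nM enzyme in 50mM KPO4, 60 min at 37C following 10 min compound preincubation. Stopped with luciferin detection buffer; luminescence read after 20 min.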

[19] = measured here: cell count channel max response
[20] = measured here: lipid channel max response

CN1CCN(c2ncc3ncc(=O)n(-c4ccccc4)c3n2)CC1
inactive: Potency [1] > 11.4 µM | activity change, negative = inhibition [3] -18.4% | activity, negative = inhibition [4] -9.93% | Potency [5] > 46 µM | Potency [6] | Potency [7] | activity change, negative = inhibition [8] 4.96% | Potency [9] | Potency [10]
23.9%: max response [8, 20]
21.7%: max response [8, 19]
active: Potency [2] 2.51 µM

COc1ccc(-n2c(=O)c(-c3cn(C)c4ccccc34)nc3cnc(N4CCNCC4)nc32)cc1
26.4%: max response [8, 20]
16.8%: max response [8, 19]
active: Potency [2] 15.8 µM | Potency [14] 3.16 µM
inactive: activity change, negative = inhibition [11] 26.2% | Potency [12] > 9.22 µM | Potency [5] > 46 µM | Potency [7] | Potency [13] | activity change, negative = inhibition [8] 7.55% | Potency [9] | Potency [15] | Potency [10] | Potency [16]

COc1cccc(Nc2ncc3nc(C)c(=O)n(C[C@H]4CCCO4)c3n2)c1
-4.6%: max response [8, 19]
inactive: Potency [1] > 11.4 µM | activity change, negative = inhibition [11] -22.6% | activity change, negative = inhibition [3] 8.96% | activity, negative = inhibition [4] -10.3% | Potency [12] > 9.22 µM | Potency [5] > 46 µM | Potency [6] | Potency [7] | activity change, negative = inhibition [8] -3.96% | Potency [16]
active: Potency [9] 12.6 µM | Potency [15] 17.8 µM
-7.75%: max response [8, 20]

COc1ccc(CNc2ncnc3ccc(-c4ccc(N(C)C)cc4)cc23)c(OC)c1
-26.6%: max response [8, 19]
inactive: activity, negative = inhibition [4] -9.37% | Potency [12] > 46 µM | Potency [5] > 46 µM | Potency [7] | Potency [13] | activity change, negative = inhibition [8] 3.77% | Potency [9] | Potency [10] | Potency [16]
-24.8%: max response [8, 20]
active: Potency [2] 2.51 µM | Potency [17] 3.98 µM | Potency [18] 3.98 µM

COc1ccccc1-c1ccc2ncnc(NCc3cnc(C)cn3)c2c1
14%: max response [8, 20]
13.2%: max response [8, 19]
active: Potency [2] 6.31 µM | Potency [9] 15.8 µM | Potency [15] 17.8 µM
inactive: Potency [1] > 11.4 µM | activity change, negative = inhibition [11] -23.9% | activity change, negative = inhibition [3] 3.25% | activity, negative = inhibition [4] -25.2% | Potency [12] > 46 µM | Potency [5] > 46 µM | Potency [6] | Potency [7] | Potency [13] | activity change, negative = inhibition [8] 2.78% | Potency [16]

COc1ccccc1CNc1ncnc2ccc(-c3ccoc3)cc12
20%: max response [8, 19]
4.99%: max response [8, 20]
active: Potency [2] 2.51 µM | Potency [9] 0.251 µM | Potency [15] 0.316 µM | Potency [10] 0.141 µM
inactive: activity change, negative = inhibition [3] -7.72% | activity, negative = inhibition [4] -21.5% | Potency [12] > 46 µM | Potency [5] > 46 µM | Potency [6] | Potency [13] | activity change, negative = inhibition [8] -10.7% | Potency [16]
